In all, about 1,200 compounds went through this assay and about 210 (18%) were called active. Only a sample is shown. Values without a mark were called inactive. Rule as the data show it: active = inhibition above about 30%; inactive = the rest.
Assay: fluorescence readout artefact check – biochemical, HTRF, uHTS, artefact control for SUMOylation inhibitor project, confirmation (AID 2069)
Settings: HTRF interference counterscreen, at 35 µM, hits give high values
With `Fc1ccc(NC(=S)Nc2ccc3nccnc3c2)cc1` the inhibition was 7.9%.
`CC1=NN(c2ccc(F)cc2)C(=O)C1C(c1cccc(O)c1)c1c(C)[nH]n(-c2ccc(F)cc2)c1=O` (centres undefined) gave an inhibition of -9.8%.
For `N#Cc1c(N(CCO)CCO)nc(N)c2c(N)nc3c(c12)CC(=O)N3CC1CCCO1` (centres undefined), the inhibition was 41.8% (active).
`CCOc1ccc(S(=O)(=O)N2CCCC(C(=O)NCc3ccco3)C2)cc1` (centres undefined) gave an inhibition of -1.5%.
`O=C1Nc2ccc([N+](=O)[O-])cc2C1=Nc1cccc(CO)c1` showed an inhibition of 3.75%.
`COc1ccc(/C=C/c2nnc(NC(=O)CSc3ccc(C)cc3)s2)cc1` gave an inhibition of 9.65%.
Compound `CCOc1cc2c(C#N)c(N3CCCCC3)nc(N)c2c(N)n1` has an inhibition of 20.6%.
For `COCCn1c(N)c(C#N)c2nc3ccccc3nc21`, the inhibition was 43.9% (active).
For `O=[N+]([O-])c1c(NCCO)cc(N2CCC3(CC2)OCCO3)c2nonc12`, the inhibition was -10.3%.
With `NS(=O)(=O)c1ccc(NC2=CC(=O)C(=O)c3ccccc32)cc1` the inhibition was 9.2%.
Work on `O=[N+]([O-])c1ccc(C=Nc2cccc3ccccc23)s1` yielded an inhibition of 5.6%.
With `Cc1ccccc1Nc1cc2ccccc2c(=O)[nH]1` the inhibition was 25.8%.
`COC(=O)c1cccc(-c2ccc(C(c3c(C)[nH][nH]c3=O)c3c(C)[nH][nH]c3=O)o2)c1` gave an inhibition of -4.3%.
Compound `CN(C)/C=C1\Oc2ccc3ccccc3c2C1=O` has an inhibition of -6.85%.
With `NC(=O)c1ccc(N=C2C(=O)Nc3ccc([N+](=O)[O-])cc32)cc1` the inhibition was -4.65%.
`COc1ccc(-n2c(CNc3ccc(C)cc3)nnc2SCC(=O)Nc2nc(-c3ccccc3)cs2)cc1` gave an inhibition of -1.4%.
Work on `COc1ccc(-c2ccc(C(c3c(C)[nH][nH]c3=O)c3c(C)[nH][nH]c3=O)o2)c([N+](=O)[O-])c1` yielded an inhibition of 1.45%.
In the case of `O=C(Nc1cccnc1)c1cc2cc(Br)ccc2oc1=O`, the inhibition is reported as -1.65%.
Compound `CCCCn1c(NC(=O)c2ccc(Br)o2)c(S(=O)(=O)c2ccccc2)c2nc3ccccc3nc21` has an inhibition of 1.65%.
Compound `CCCCCn1c(NC(=O)c2ccco2)c(S(=O)(=O)c2ccc(C)cc2)c2nc3ccccc3nc21` has an inhibition of 6.85%.
Compound `CCOc1ccc(/C=C2/SC(=S)N(CCC(=O)Nc3ccc(C(=O)O)cc3)C2=O)cc1` has an inhibition of 4.55%.
In the case of `O=C(Nc1ccccc1)Nc1ccno1`, the inhibition is reported as 47.1% (active).
With `O=[N+]([O-])c1cc(CN2CCN(c3cccc(C(F)(F)F)c3)CC2)c2cccnc2c1O` the inhibition was -18.5%.
In the case of `CCOC(=O)Cn1c(=NC(=O)c2sc3ccccc3c2Cl)sc2cc(S(N)(=O)=O)ccc21`, the inhibition is reported as 8.1%.
With `Cc1c(NC(=S)N/N=C/c2cc([N+](=O)[O-])ccc2O)c(=O)n(-c2ccccc2)n1C` the inhibition was 11.2%.
For `O=[N+]([O-])c1ccc2nc(CCCc3nc4ccc([N+](=O)[O-])cc4[nH]3)[nH]c2c1`, the inhibition was 28.1%.
In the case of `Cc1nc2ccc(-c3nc4cc(N)ccc4o3)cc2[nH]1`, the inhibition is reported as 54.3% (active).
For `Cc1c(N2C(=O)c3ccc4c5c(ccc(c35)C2=O)CC4)c(=O)n(-c2ccccc2)n1C`, the inhibition was 39.8% (active).
Work on `COc1cccc(Cn2cccc(NC(=O)Nc3ccccc3C)c2=O)c1` yielded an inhibition of 0%.
With `COc1ccc(Br)cc1CNc1ccc(O)cc1` the inhibition was -15.2%.
Compound `Cn1cc2ccc(N)cc2n1` has an inhibition of 2.15%.
`O=C(NC(=S)Nc1c(Cl)ccc2nsnc12)c1ccco1` gave an inhibition of -7.55%.
For `CN1C(=O)c2cccc3c(S(=O)(=O)NCCc4ccccc4)ccc1c23`, the inhibition was 45% (active).
For `CCOc1ccccc1CNc1ccc(O)cc1`, the inhibition was -10.2%.

Reference: PubChem BioAssay AID2069 (Sanford-Burnham Center for Chemical Genomics, 2009)
